Results taken from PubChem BioAssay AID652154 (Broad Institute, 2013).
Among all 360,000 compounds or so, about 4,200 (1.2%) were called active. The entries come from a sample that favours actives as a whole. Unmarked numbers belong to inactive results.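 How the source made its calls: active means mean replicate inhibition at least 60% with every replicate also reaching 60%; inconclusive means only one of the two criteria is met; inactive means mean below 60% and not all replicates reaching 60%.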

Test: PAX8 transcriptional activity inhibition in RMG-I – RMG-I cells, luciferase, single concentration, primary screen (AID 652154);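 further: luciferase light reporting Pax8 driven TPO promoter activity; plate controls were median of neutral control wells for no effect and mitoxantrone controls for full effect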
Conditions: RMG-I TPO-luciferase reporter, SteadyGlo, 24 h; at 12.6 µM; active compounds read high

SMILES | inhibition
Cc1ccc(S(=O)(=O)Nc2cccc3c2O[C@@H](CN(C)S(=O)(=O)c2c(C)noc2C)[C@@H](C)CN([C@H](C)CO)C3=O)cc1 | -20.1%
Cc1cc(C)n2nc(CNS(=O)(=O)c3c(F)c(F)c(F)c(F)c3F)nc2n1 | 85.5% (active)
C[C@H](CO)N1C[C@H](C)[C@H](CN(C)C(=O)Nc2ccc(F)cc2)Oc2ncc(-c3cc4ccccc4o3)cc2C1=O | 23.1%
C[C@@H]1CCCCO[C@@H](CN(C)C(=O)Nc2cccc3ccccc23)[C@H](C)CN([C@H](C)CO)C(=O)c2cc(NC(=O)NC3CCCCC3)ccc2O1 | 34.7%
C[C@H]1CCCCO[C@@H](CN(C)C(=O)NC2CCCCC2)[C@@H](C)CN([C@@H](C)CO)C(=O)c2cc(NS(=O)(=O)c3ccc(Cl)cc3)ccc2O1 | 32.2%
C[C@@H]1CCCCO[C@H](CN(C)C(=O)Nc2ccc(C(F)(F)F)cc2)[C@@H](C)CN([C@@H](C)CO)C(=O)c2cc(NS(=O)(=O)c3cccs3)ccc2O1 | 80.1% (active)
C/C=C/c1ccc([C@@H]2[C@@H](CO)N(C(C)=O)[C@H]2CN(C)C(=O)CN(C)C)cc1 | 0.935%
C[C@H](CO)N1C[C@H](C)[C@@H](CN(C)Cc2ccc(C(F)(F)F)cc2)OCc2ccccc2-c2c(n(C)c3ccccc23)C1=O | 24%
C[C@@H]1ON(C)[C@H]2C[C@H]3c4cc(N5CCOCC5)ccc4CCN3C[C@@H]12 | -4.88%
C=CCC[C@@H](Cc1ccc(F)cc1)C(=O)OC[C@@H](C)NC(=O)[C@H](CC=C)CC(=O)N(CCO)Cc1ccccc1 | 31.4%
COCC#Cc1ccc([C@H]2[C@H]3CN(Cc4ccncc4)CCCCN3[C@H]2CO)cc1 | 12.1%
CCCNC(=O)C[C@H]1CC[C@H]2[C@@H](COc3ccc(NC(=O)Nc4c(C)noc4C)cc3C(=O)N2C)O1 | -6.6%
CN(C)C(=O)[C@@H]1[C@@H](CO)[C@@H]2Cn3c(cccc3=O)[C@@H]2N1C(=O)C1CCC1 | -6.21%
C[C@@H]1CCCCO[C@@H](CN(C)Cc2ccc(C(F)(F)F)cc2)[C@H](C)CN([C@H](C)CO)C(=O)c2cc(NS(=O)(=O)c3ccc(F)cc3)ccc2O1 | 104% (active)
Cn1cnc(CCNC(=O)C[C@H]2CC[C@H]3[C@@H](COC[C@@H](O)CN3C(=O)Nc3ccc(C(F)(F)F)cc3)O2)c1 | -9.72%
CO[C@@H]1CC[C@H]2CCN(C)C(=O)C[C@@H](c3ccccc3)CN(C)C(=O)c3cc(C#N)ccc3OC[C@@H]1O2 | 5.74%
O=C(C[C@@H]1C[C@@H]2c3cc(NS(=O)(=O)c4ccc(F)cc4)ccc3O[C@@H]2[C@H](CO)O1)N1CCCCC1 | 9.01%
COc1ccc(/C=C/C(=O)OCC(=O)NCc2cccs2)cc1OC | 72.7% (active)
O=C(C[C@H]1C[C@@H]2c3cc(NC(=O)c4cccnc4)ccc3O[C@@H]2[C@@H](CO)O1)NCc1ccccc1F | -5.11%
O=C(CC1CC1)N1CC(=O)N2[C@H](CO)[C@H](c3ccc(C#Cc4ccc(F)cc4)cc3)[C@@H]2C1 | 2.13%

SMILES | inhibition
CC(=O)N1[C@@H](CO)[C@@H](c2ccccc2)[C@@H]1CN(C)C(=O)CN1CCOCC1 | 12.7%
COCC(=O)N(C)C[C@@H]1Oc2cc(C#Cc3cccnc3)ccc2S(=O)(=O)N([C@H](C)CO)C[C@H]1C | 6.54%
COc1ccccc1-c1ccc2c(c1)O[C@H](CN(C)C(=O)c1cccnc1)[C@@H](C)CN([C@H](C)CO)S2(=O)=O | 15%
O=S(=O)(NC1CCCCC1N1CCCCC1)c1ccc(Cl)cc1 (stereo not given) | 7.52%
CN(C(=O)CSc1nnc(C2CC2)n1C)C1CCCc2ccccc21 (stereo not given) | 8.2%
C[C@@H]1CN([C@@H](C)CO)S(=O)(=O)c2ccc(C3=CCCCC3)cc2O[C@@H]1CN(C)Cc1cccc(C(=O)O)c1 | -22.5%
COc1ccccc1NC(=O)N1[C@@H]2CNC[C@H]1C2c1ccc(-c2ccccc2C)cc1 (stereo not given in full) | -13.6%
O=C(Cc1ccccn1)N1[C@@H]2CNc3ccccc3[C@@H]2[C@@H]1CO | -15.2%
C[C@H]1CN([C@@H](C)CO)C(=O)Cc2cc(NC(=O)Nc3cccc4ccccc34)ccc2O[C@@H]1CN(C)C | -5.56%
C[C@H](CO)N1C[C@H](C)[C@@H](CN(C)Cc2cncnc2)Oc2cc(-c3ccccc3)ccc2S1(=O)=O | 1.94%
CC[C@]1(O)CC2CN(CCc3c([nH]c4ccccc34)[C@@](C(=O)OC)(c3cc4c(cc3OC)N(C=O)[C@H]3[C@@](O)(C(=O)OC)[C@H](OC(C)=O)[C@]5(CC)C=CCN6CC[C@]43[C@@H]65)C2)C1 (stereo not given in full) | 82% (active)
O=C(CC1CC1)N1CC[C@@H]2[C@H](CO)Nc3ccc(-c4ccc(F)cc4)cc3[C@@H]21 | 14%
COc1ccccc1NC(=O)N1CC(=O)N2[C@@H](CO)[C@H](c3ccc(C#CC4CC4)cc3)[C@@H]2C1 | -15.3%
O=C(NCc1ccncc1)c1ccc(NS(=O)(=O)c2cccc([N+](=O)[O-])c2)cc1 | -1.39%
Cc1ccc(S(=O)(=O)Nc2ccc3c(c2)C(=O)N([C@H](C)CO)C[C@H](C)[C@H](CN(C)S(=O)(=O)c2ccc(F)cc2)OCCCC[C@@H](C)O3)cc1 | -6.17%
COc1ccccc1S(=O)(=O)N[C@@H]1CC[C@H](CC(=O)N2CCOCC2)O[C@@H]1CO | 3.09%
COc1ccc(C(=O)Nc2cccc(S(C)(=O)=O)c2)cc1 | -14.4%
O=c1oc2ccccc2cc1-c1cn(-c2ccccc2)c(=S)[nH]1 | 62.6% (active)
O=C(C[C@@H]1CC[C@@H]2[C@H](COC[C@H](O)CN2Cc2cccc(C(F)(F)F)c2)O1)NCc1ccc(F)cc1 | 19.6%
C[C@H](CO)N1C[C@H](C)[C@@H](CN(C)Cc2ccncc2)Oc2ccc(NS(=O)(=O)c3ccc(Cl)cc3)cc2CC1=O | 20.9%
